Source: PubChem
KCNQ2 enhance = enhances the rat KCNQ2 potassium channel; O88943; AID 2239; actives 0.54% (n = 310,000); B-score at 10 µM; CHO-K1 KCNQ2, FluxOR thallium flux fluorescence; active compounds read high;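 active means fluorescence ratio B-score at least 3 SD of library B-scores, with initial fluorescence B-score within 3 of them, cut at about 5.3 in these data; same plate scores as AID 2156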;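 further: B-score of peak minus minimum over baseline fluorescence ratio after K+ and Tl+ stimulus; positive B-score means potentiation of KCNQ2 with more thallium influx and brighter signal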
Target sequence (O88943 whole entry, looked up): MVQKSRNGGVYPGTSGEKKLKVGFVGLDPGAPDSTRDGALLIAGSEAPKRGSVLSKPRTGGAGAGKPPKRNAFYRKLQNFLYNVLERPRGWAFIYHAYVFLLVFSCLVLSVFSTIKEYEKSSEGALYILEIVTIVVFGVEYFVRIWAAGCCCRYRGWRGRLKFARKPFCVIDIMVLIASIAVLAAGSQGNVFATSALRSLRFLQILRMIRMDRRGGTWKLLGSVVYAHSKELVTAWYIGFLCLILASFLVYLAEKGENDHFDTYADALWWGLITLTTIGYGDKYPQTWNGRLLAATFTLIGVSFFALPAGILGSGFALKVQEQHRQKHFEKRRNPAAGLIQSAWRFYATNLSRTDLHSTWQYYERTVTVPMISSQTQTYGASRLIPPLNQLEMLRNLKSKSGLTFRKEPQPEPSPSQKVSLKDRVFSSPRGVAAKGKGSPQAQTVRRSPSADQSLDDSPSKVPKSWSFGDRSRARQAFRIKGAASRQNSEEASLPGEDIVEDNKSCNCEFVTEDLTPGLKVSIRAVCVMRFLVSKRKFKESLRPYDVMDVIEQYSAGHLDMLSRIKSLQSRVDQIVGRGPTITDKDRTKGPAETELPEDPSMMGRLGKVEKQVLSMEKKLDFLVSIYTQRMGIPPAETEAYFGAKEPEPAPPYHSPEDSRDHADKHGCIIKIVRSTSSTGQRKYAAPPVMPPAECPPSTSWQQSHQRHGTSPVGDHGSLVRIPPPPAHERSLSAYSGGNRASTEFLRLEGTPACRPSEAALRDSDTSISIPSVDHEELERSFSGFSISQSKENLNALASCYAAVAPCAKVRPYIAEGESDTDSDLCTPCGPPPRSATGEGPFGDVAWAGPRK
KCNQ2 inh = KCNQ2 (rat) channel inhibition; actives 1.1% (n = 310,000); O88943; B-score at 10 µM; AID 2156; CHO-K1 KCNQ2, FluxOR thallium flux, 20 min; active compounds read low;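 active means fluorescence ratio B-score at most minus 3 library SDs, with starting brightness B-score within 2 library SDs, cut at about -5.5 in these data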
KCNQ2 block conf = rat KCNQ2 channel inhibition, confirmatory screen; shares compounds with KCNQ2 inh; KCNQ2-expressing cells, thallium flux; active compounds read low; activity change, negative = inhibition, % at 10 µM; actives 57% (n = 1,000); AID 493025;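 further: 0% = vehicle wells and values are ratio percent relative to vehicle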
KCNQ1 spec = human KCNQ1 activity in KCNQ2 inhibitor specificity screen | actives 15% (n = 1,000) | KCNQ1-expressing cells, FluxOR thallium flux fluorescence; active compounds read low | shares compounds with KCNQ2 inh | activity change, negative = inhibition, % at 10 µM;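 active means activity change at least 3 SD of negative controls below their mean in both duplicate wells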;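 further: CHO cells stably transfected with KCNQ1 and depolarized by potassium stimulus; peak minus minimum fluorescence over baseline after thallium addition; 0% = vehicle negative control and -100% = blank without thallium stimulus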
CHO parental ctr = KCNQ2 inhibitor counter-screen hit in parental CHO cells; actives 14% (n = 1,000); thallium flux counter-screen; active compounds read low; activity change, % at 10 µM; shares compounds with KCNQ2 inh;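 further: 0% = vehicle negative controls with stimulus buffer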
KCNQ2 inh confirm = confirmation of rat KCNQ2 potassium channel inhibitors; shares compounds with KCNQ2 inh; AID 588531; calls only at 10 µM; actives 49% (n = 550); KCNQ2-expressing cells, automated patch clamp current
Kir21 confirm = confirmation of mouse Kir2.1 potassium channel inhibitors. shares compounds with KCNQ2 enhance. Kir2.1-expressing cells, FluxOR thallium flux fluorescence; active compounds read low. Tl flux remaining, % of negative control (active compounds read low), % at 10 µM. actives 41% (n = 2,300). AID 2032;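 active means Primary-screen hit whose thallium flux fell at least 3 control SD below untreated wells in both duplicates, with normal baseline fluorescence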;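 further: 0% = blank wells without stimulus and 100% = stimulated no-compound controls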
HEK293 ctr = parental HEK293 activity in Kir2.1 inhibitor counter-screen. shares compounds with KCNQ2 enhance. actives 19% (n = 2,300). AID 2105. parental HEK293 cells, FluxOR thallium flux fluorescence; 0% = unstimulated blank wells. FluxOR signal as % of negative control (100 = no effect), % at 10 µM;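 active means dye signal at least 3 control SD above or below untreated wells in both duplicates, raw fluorescence within 3, either direction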;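 further: percent is based on the flux ratio of peak minus minimum fluorescence over baseline F0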
Numbers without * were called inactive; i = inactive; x = no result given; + = active, no number. The list is not random: actives were taken first. Their share in the collection is about 1.6%. Unless noted, how the calls were made is not given here.

SMILES	KCNQ2 enhance	KCNQ2 inh	KCNQ2 block conf	KCNQ1 spec	CHO parental ctr	others
CCCCc1cc(=O)oc2cc(OCc3nn[nH]n3)ccc12	x	i	x	x	x
O=c1c2c3c(sc2[nH]c(=S)n1Cc1ccco1)CCC3	4.7	i	x	x	x
COC(=O)c1ccc2c(c1)C(C)(C)C(/C=C/c1ccc(OC)c(OC)c1OC)=[N+]2C	-16	-16*	-70%*	-66%*	-60%*	KCNQ2 inh confirm=i;Kir21 confirm=31%*;HEK293 ctr=i
CN1CCN(CC(=O)N2CCn3c4c(c5cc(C6CCCCC6)ccc53)CCCC42)CC1 (stereo not given)	-13	-13*	-30%*	i	i	KCNQ2 inh confirm=i
Cc1ccccc1/C(N)=N/OC(=O)c1cccs1	0.35	i	x	x	x
COc1c(/C=N/Nc2nc(N3CCCCC3)nc(N3CCCCC3)n2)cccc1[N+](=O)[O-]	x	i	x	x	x
Cn1cnnc1SC1c2cccc3cccc(c23)C1NS(=O)(=O)c1ccccc1 (stereo not given)	x	i	x	x	x
O=C(/C=C/c1cc(Br)ccc1O)c1ccco1	-7.7	-7.7*	-36%*	-41%*	-29%*	KCNQ2 inh confirm=i;Kir21 confirm=73%*;HEK293 ctr=i
CCOC(=O)Cn1c(=N)n(Cc2ccccc2)c2ccccc21	1.5	i	x	x	x
CCOC(=O)COc1nc(-c2ccccc2)cc(-c2ccco2)c1C#N	2.4	i	x	x	x
CCn1c(=O)c(C(=O)NCc2ccccc2)c(O)c2ccccc21	x	i	x	x	x
Cc1nc2ccccc2c(=O)n1/N=C/c1cccs1	x	i	x	x	x
Cc1cc(C)c(S(=O)(=O)N(C)c2ccccc2)c(C)c1	-7.5	-7.5*	-31%*	i	i	KCNQ2 inh confirm=i
CC(C)CN(CC(C)C)C(=O)Cc1coc2ccc3ccccc3c12	-8.4	-8.4*	-31%*	-28%*	-20%*	KCNQ2 inh confirm=+;Kir21 confirm=i;HEK293 ctr=i
CCCC1/C(=N/O)CC(c2ccccc2)NC1c1ccccc1 (stereo not given)	x	i	x	x	x
O=C(/C=C/c1ccc(Cl)cc1)c1cccnc1	-7.6	-7.6*	-28%*	i	i	KCNQ2 inh confirm=i;Kir21 confirm=68%*;HEK293 ctr=i
COc1ccc(S(=O)(=O)N(C)c2ccc(C(=O)NCc3ccccn3)cc2)cc1	0.3	i	x	x	x
C=CCN(CC=C)C(=S)NC(=O)c1ccc(OC)cc1	3	i	x	x	x
COc1ccc(Cc2c(C)nc(N)nc2Cl)cc1	1.2	i	x	x	x
CCCn1c(NCc2c[nH]c3ccccc23)nc2ccccc21	-7.9	-7.9*	-28%*	i	i	KCNQ2 inh confirm=+;Kir21 confirm=42%*;HEK293 ctr=i
Cc1ccc(C)c(-n2cc(CN3CCCN(C=O)CC3)c(-c3ccccc3)n2)c1	x	i	x	x	x
CC(=O)c1ccc(NC(=O)CSc2nc(C3CC3)nc3ccccc23)cc1	1.1	i	x	x	x
CCn1cc(C(=O)NC2CCCCCC2)c(=O)c2ccc(C)nc21	0.08	i	x	x	x
Cc1nc(N2CCN(S(=O)(=O)c3ccccc3C#N)CC2)c2c(-c3cccs3)csc2n1	x	i	x	x	x
Cc1c(Cl)cccc1Nc1ccccc1C(=O)O	x	i	x	x	x
SMILES	KCNQ2 enhance	KCNQ2 inh	KCNQ2 block conf	KCNQ1 spec	CHO parental ctr	others
Cc1ccccc1OCC(=O)N1N=C(C(F)(F)F)CC1(O)C(C)(C)C (stereo not given)	-8.2	-8.2*	i	i	i
COc1ccc(C(=O)/C(=C\c2ccco2)N2C=CC=CC2=C(C#N)C#N)cc1	x	i	x	x	x	Kir21 confirm=70%*;HEK293 ctr=61%*
Cc1ccc(OCC(=O)Nc2ccccc2N2CCOCC2)c(C)c1	-7.4	-7.4*	i	i	i	Kir21 confirm=61%*;HEK293 ctr=i
CC(=O)Nc1ccc(NC(=O)CS(=O)(=O)c2cn(CC(=O)N3CCCC3)c3ccccc23)cc1	x	i	x	x	x
CC1CCc2sc(-c3n[nH]c(=S)o3)cc2C1 (stereo not given)	2.7	i	x	x	x
CCSc1nc(O)cc(=O)n1CC	x	i	x	x	x
Cc1ccc2c(c1)c1c3n2CCN(C(=O)CCl)C3CCC1 (stereo not given)	x	i	x	x	x	Kir21 confirm=i;HEK293 ctr=i
Cn1c2ccccc2c2c(C(=O)NCc3ccco3)cn(C3CCCCC3)c(=O)c21	-9.8	-9.8*	-26%*	i	i	KCNQ2 inh confirm=+
COc1ccc(C(=O)OCC(=O)Nc2ccc3[nH]c(=O)[nH]c3c2)cc1	0.18	i	x	x	x
CCOC(=O)C(CSCC(=O)c1ccc(Cl)cc1Cl)NC(=O)OC(C)(C)C (stereo not given)	-7.7	-7.7*	-28%*	i	i	KCNQ2 inh confirm=+
Cc1ccc(NC(=O)c2cc(C)nc3ccccc23)c(Br)c1	-6.7	-6.7*	i	i	i
CC(C)Cc1ccc(CN2CCCC(NC(=O)c3ccnn3C)C2)cc1 (stereo not given)	x	i	x	x	x
COc1cccc(Nc2nc(NCC3CCCO3)c3ccccc3n2)c1 (stereo not given)	-10	-10*	i	i	i	Kir21 confirm=18%*;HEK293 ctr=i
CCOC(=O)c1ccc(Nc2ncnc3ccc(C)cc23)cc1	0.62	i	x	x	x
CCN(CC)C(=O)CSc1nc2ccccc2c(=O)n1CC1CCCCC1	-6.6	-6.6*	-45%*	-38%*	-30%*	KCNQ2 inh confirm=+
Cc1cc(C)n(-c2nc3ccccc3nc2N2CCN(S(=O)(=O)c3ccc(F)c(C)c3)CC2)n1	x	i	x	x	x
CC1=CC(C)(C)N(C(=O)CCl)c2cc(C)ccc21	x	i	x	x	x
O=C(CC1SC(=Nc2ccccc2)N(CCc2ccccn2)C1=O)Nc1ccc(F)cc1 (stereo not given)	0.03	i	x	x	x
CC(C)(C)c1ccc(-c2nnc(SCCC#N)n2C2CCCC2)cc1	-8.5	-8.5*	-28%*	i	i	KCNQ2 inh confirm=i
Cc1oc(-c2cccc3ccccc23)nc1CN1CCC[C@H]1CO	1.3	i	x	x	x
Cc1ccc(OCC(=O)N2CCN(c3nnc(-c4ccc(C)cc4)c4ccccc34)CC2)cc1	-7.7	-7.7*	-33%*	i	i	KCNQ2 inh confirm=+
Cc1ccc(C(C)C)c(OCC(=O)NCC(c2cccs2)N2CCOCC2)c1 (stereo not given)	-8.4	-8.4*	-38%*	i	i	KCNQ2 inh confirm=i;Kir21 confirm=78%*;HEK293 ctr=i
CCn1c(CC(=O)Nc2ccccc2)nnc1SCC(=O)Nc1ccccc1C(=O)OC	0.48	i	x	x	x
O=C(CCC1CCCCC1)Nc1ccccc1O	4.5	i	x	x	x
O=c1[nH]nnc2c1sc1nc(N3CCOCC3)c3c(c12)CCCC3	1.7	i	x	x	x
CCOC(=O)C1CCN(S(=O)(=O)c2ccc3c(c2)N(C(C)=O)CC(C)S3)CC1 (stereo not given)	x	i	x	x	x
